The list is not random: actives were taken first. Their share in the collection is about 19%.
TDP1 inh: qHTS Assay for Inhibitors of Tyrosyl-DNA Phosphodiesterase (TDP1); 0.28% of 350,000 active; recombinant TDP1, AlphaScreen DNA substrate cleavage; Potency, µM (series often up to 130 µM), actives largely listed as inhibitors; note: nearly all actives have a fitted effect of over 40% in size
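Steps: enzyme plus compound, 15 min RT; add biotin/phosphotyrosine-FITC oligonucleotide (15 nM final), react 5 min; add donor/acceptor beads (10 ug/ml final), 10 min; read AlphaScreen. Tdp1 at 1 nM final.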
TGFb SMAD3 inh: qHTS for Inhibitors of TGF-b; HepG2 CAGA-GFP TGF-b/SMAD3 reporter, GFP fluorescence, 18 h; TGF-beta stimulated, 500 pg/mL final; Potency, µM (doses to about 46.1 µM), most hits filed as inhibitors; 1.2% of 410,000 active; note: nearly all actives have a fitted effect of over 65% in size
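Inhibition was scored as loss of TGF-beta-induced (500 pg/mL final, 18 hours, 37 degrees C) GFP in HEPG2 cells carrying a CAGA-GFP reporter, in DMEM with 1% FBS. Well GFP was summed per cell; Activity was normalised to unstimulated and stimulated DMSO wells, then concentration-response fitting.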
HepG2 tox: qHTS for Inhibitors of TGF-b: Cytotox Counterscreen | 0.76% of 410,000 active | Potency, µM (series often up to 46.1 µM), actives largely listed as cytotoxic | AID 588856, 2011 | HepG2 CAGA-GFP viability, ATP luminescence, 18 h
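CellTiter-Glo luminescence gave cytotoxicity after 18 hours at 37 degrees C. The cells were HepG2 CAGA-GFP in 1% FBS DMEM, stimulated with 500 pg/mL TGF-beta after compound addition. %Activity was normalised to no-cell wells (complete cell-killing) and DMSO (no toxicity), and curves were fitted and classified.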
IL-1B inflam inh: qHTS for Inhibitors of Inflammasome Signaling: IL-1-beta AlphaLISA Primary Screen. THP-1 LPS/ATP IL-1B secretion, AlphaLISA, 16 h; active compounds read low. activity change, % at 57.5 µM. 4.7% of 360,000 active; in the data active = activity change below about -50%; inconclusive = mostly about -30% to -49%
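Secreted IL-1B measured by AlphaLISA bead assay after 16 h compound exposure of THP-1 cells; compounds (final up to 57.5 uM) added 1 h before LPS (250 ng/mL) and ATP (1.25 mM) stimulation; lower signal means less secretion.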
DT40 TDP1 CPT: qHTS for Inhibitors of human tyrosyl-DNA phosphodiesterase 1 (TDP1): qHTS in cells in presence of CPT; 12% of 420,000 active; Potency, µM (highest dose often 46.2 µM), most hits filed as inhibitors; chicken DT40 Tdp1-/-;hTDP1 cells + 20 nM CPT, ATP luminescence, 48 h; AID 686979, 2013; note: nearly all actives have a fitted effect of over 55% in size
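Cell growth measured by CellTiter-Glo luminescence after a minimum 48 h, 37 C compound exposure with 20 nM CPT in Tdp1-knockout DT40 cells stably expressing hTDP1, seeded 400/well; qHTS titration format.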
DT40 TDP1 no CPT: qHTS for Inhibitors of human tyrosyl-DNA phosphodiesterase 1 (TDP1): qHTS in cells in absence of CPT. DT40 Tdp1-/- hTDP1 cells, no CPT, ATP luminescence, 48 h. Potency, µM (top dose mostly 46.2 µM), hits mostly inhibitors. 15% of 420,000 active. AID 686978, 2013; note: nearly all actives have a fitted effect of over 55% in size
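No-CPT arm: Tdp1-/-;hTDP1 DT40 cells (400/well) plus compounds, incubated ≥48 hr at 37 °C. Readout CellTiter-Glo luminescence.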
A number is an active result; i = inactive; ? = inconclusive; nt = not tested or not shown; [ ] = dose if it differs, or a comment. Unless noted, calls come from the whole dose curve; as a rule, active = well fitted curve in the direction sought with a large enough effect; inconclusive = small, poorly fitted or top-dose-only effect, or another doubt; inactive = no such curve, though single readings can be large; an effect the other way counts as inactive or inconclusive.

SMILES	TDP1 inh	TGFb SMAD3 inh	HepG2 tox	IL-1B inflam inh	DT40 TDP1 CPT	DT40 TDP1 no CPT
Cc1ccc(Nc2nc(=O)c3cccnc3s2)c(Br)c1	nt	i	i	i	i	i
N=c1n(CCO)c2ccccc2n1Cc1ccccc1F	nt	i	i	nt	?	?
Cc1ccc(CNc2ncnc3[nH]ncc23)cc1	nt	i	i	i	?	?
Cc1c(-c2ccccc2)oc2c(C(=O)N3CCN(c4ccc([N+](=O)[O-])cc4)CC3)cccc2c1=O	i	i	i	i	16µM	21µM
CCC(=O)N1c2ccc(S(=O)(=O)CCC(=O)NCc3ccc(OC)cc3)cc2CC1C (configuration not stated)	i	i	i	nt	?	?
Cc1nn(-c2ccccc2)c2c1N(CCCC(=O)NCc1ccc(OC(C)C)cc1)C(=O)CS2	i	?	i	nt	15µM	7.3µM
O=C1Nc2ccccc2/C1=C\C(=O)c1ccccc1	nt	?	i	i	2.9µM	2.1µM
Cn1c(C(=O)NCCCN2CCCCCC2)cc2c(=O)n(C)c3ccccc3c21	i	i	i	i	18.4µM	?
O=C1NC[C@@H](CCCCN2CCN(Cc3ccccc3)C(=O)C2=O)N(CCC2CCCCC2)C1=O	nt	nt	nt	i	i	i
O=C(CC1C(=O)CCCC1=O)c1ccccc1	i	?	i	-204.3	13µM	?
Cc1sc2nc(CN3CCOCC3)[nH]c(=S)c2c1C	i	i	i	i	?	?
O=C(/C=C/c1ccccc1)N1CCN(c2c(Cl)cccc2[N+](=O)[O-])CC1	i	?	i	?	23µM	16µM
CC1(Cc2ccccc2OC(F)(F)F)C(=O)Nc2ccc(S(=O)(=O)NC3CCCCC3)cc21 (configuration not stated)	nt	12.6µM	i	i	?	?
CN(C)c1cccc(C(=O)n2cc(C(=O)c3cc(F)ccc3O)cn2)c1	i	i	i	i	i	?
O=C(CCCN1C(=O)/C(=C/c2ccccc2Cl)SC1=S)NCCCN1CCOCC1	i	?	i	-104	21µM	?
CN(C)C(=S)NC(=O)C12CC3(C)CC(C)(CC(C)(C3)C1)C2	i	i	i	i	i	1.3µM
CCCCC1Cc2[nH]c(=S)[nH]c(=O)c2C(c2ccc(C(C)C)cc2)O1 (configuration not stated)	nt	nt	nt	i	16µM	23µM
CCCC(=O)Nc1ccc2c(c1)nc(CCN1CCN(c3ccccn3)CC1)n2C	nt	i	i	i	i	i
FC(F)(F)c1nnc(-c2ccccc2)nc1Sc1ccccc1	i	?	i	-121	15µM	10µM
Cc1ccc(CNC(=O)c2cc(-c3ccc(Cl)cc3)on2)cc1	i	i	i	nt	i	i
CCCCCC/C=C/c1ccc([C@H]2[C@H]3C=CC[C@@H](C)[C@@H]3C(=O)N2Cc2ccccc2)c(F)c1	i	i	i	i	?	16µM
O=C(NCc1ccccc1)C(c1ccccc1)N(C(=O)c1csnn1)c1ccccc1 (configuration not stated)	i[0.0935 µM]	i	i	i	?	18µM
Cc1ccc(-c2cc(C(=O)NCCc3ccccn3)c3ccccc3n2)c(C)c1	i	i	i	?	?	?
COc1ccc(OC)c(NC(=O)CN(c2ccccc2OC)S(=O)(=O)c2ccc(C)cc2)c1	nt	i	i	nt	16µM	26µM
Cc1cccc2cc(CN(Cc3cccnc3)C(=S)NCCCN(C)C)c(=O)[nH]c12	i	i	i	i	13µM	?
